Only some compounds are listed: those with a hit (about 1.3% of all), similar ones and a draw of the others.
EPAC2 antag = blocks human EPAC2 exchange factor | Q8WZA2 | EPAC2 GEF exchange of Rap1B-BODIPY-GDP, fluorescence | Potency, µM (doses to about 114 µM), actives largely listed as inhibitors | 360,000 compounds, 0.18% hits | AID 720708; note: nearly all actives have a fitted effect of over 45% in size
EPAC1 agonist = activates human EPAC1 exchange factor; O95398; 360,000 compounds, 0.073% hits; Potency, µM (titrated, usually from 154 µM), actives largely listed as activators; EPAC1 agonist qHTS, biochemical assay; response scale: 100% = response to 6.5 mM cAMP; note: nearly all actives have a fitted effect of over 60% in size
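Nucleotide exchange assay: 100 nM EPAC1 with 250 nM Rap1B loaded with BODIPY-GDP and 50 uM GDP, room temperature. Fluorescence (480/540 nm) read every 5 min for 30 min; signal change normalized to 6.5 mM cAMP as full agonist.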
USP1 inh = blocks the human USP1/UAF1 deubiquitinase complex; O94782; recombinant USP1/UAF1, Ub-Rhodamine cleavage fluorescence; Potency, µM (titrated, usually from 57.1 µM), hits mostly inhibitors; 390,000 compounds, 0.23% hits; AID 743255; note: nearly all actives have a fitted effect of over 60% in size
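In this screen, compounds sit with the deubiquitinase complex (1nM) for 15 min at room temperature before Ub-Rho is added at 150nM final. Fluorescence rise is then followed for 6 reads every 60 seconds.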
EPAC2 agonist = EPAC2 (human) agonism; EPAC2 activation, biochemical qHTS; response scale: 100% = 6.5 mM cAMP response; 360,000 compounds, 0.079% hits; AID 720711; Potency, µM (doses to about 154 µM), hits mostly activators; Q8WZA2; note: nearly all actives have a fitted effect of over 50% in size
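Setup: EPAC2 100 nM, labeled Rap1B complex 250 nM, free GDP 50 uM. Compound titrations pinned in, brief spin, 5 min room temperature incubation. Kinetic fluorescence read over 30 min, normalized to 6.5 mM cAMP.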
EPAC1 antag = EPAC1 (human) antagonism; O95398; EPAC1 GEF assay, Rap1b-BODIPY-GDP exchange fluorescence; Potency, µM (highest dose often 115 µM), actives largely listed as inhibitors; 360,000 compounds, 0.14% hits; AID 720709; note: nearly all actives have a fitted effect of over 50% in size
ALOX12 inh = inhibitors of human 12S-lipoxygenase ALOX12; P18054; purified 12hLO, xylenol orange hydroperoxide absorbance; Potency, µM (top dose mostly 108 µM), actives largely listed as inhibitors; 580,000 compounds, 1.1% hits; AID 1671190
Target sequence (P18054 whole entry, looked up): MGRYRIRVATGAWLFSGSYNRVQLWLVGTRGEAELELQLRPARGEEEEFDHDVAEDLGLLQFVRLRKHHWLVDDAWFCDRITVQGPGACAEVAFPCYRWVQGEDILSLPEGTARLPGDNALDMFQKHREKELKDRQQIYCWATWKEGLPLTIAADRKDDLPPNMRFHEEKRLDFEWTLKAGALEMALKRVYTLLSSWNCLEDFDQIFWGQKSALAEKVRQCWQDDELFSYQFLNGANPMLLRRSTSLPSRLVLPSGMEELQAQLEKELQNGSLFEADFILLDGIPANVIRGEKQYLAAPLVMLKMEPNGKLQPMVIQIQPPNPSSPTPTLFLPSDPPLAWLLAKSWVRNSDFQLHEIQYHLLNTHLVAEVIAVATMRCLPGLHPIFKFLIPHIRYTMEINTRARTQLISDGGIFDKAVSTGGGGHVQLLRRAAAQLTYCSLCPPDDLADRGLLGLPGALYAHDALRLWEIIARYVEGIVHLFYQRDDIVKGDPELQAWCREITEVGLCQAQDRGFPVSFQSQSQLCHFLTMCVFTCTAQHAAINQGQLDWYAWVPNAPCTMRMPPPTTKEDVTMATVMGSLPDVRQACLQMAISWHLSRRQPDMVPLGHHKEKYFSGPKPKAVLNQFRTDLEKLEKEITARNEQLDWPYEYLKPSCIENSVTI
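Hydroperoxide product was detected by ferrous iron/xylenol orange as the 573 to 405 nm absorbance ratio. Arachidonic acid at 40 uM (final) was turned over for 30 min at room temperature by 150 nM human 12hLO, pH 7.0 Hepes buffer, after 15 min compound preincubation.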
Hits are given with their value; – = inactive; ? = inconclusive; · = no result shown; ! = not active in a repeat; [ ] = dose if it differs, or a comment. Calls come from the whole dose curve; as a rule, active = well fitted curve in the direction sought with a large enough effect; inconclusive = small, poorly fitted or top-dose-only effect, or another doubt; inactive = no such curve, though single readings can be large; an effect the other way counts as inactive or inconclusive.

SMILES	EPAC2 antag	EPAC1 agonist	USP1 inh	EPAC2 agonist	EPAC1 antag	ALOX12 inh
CC(=O)Nc1ccccc1OCC(=O)NC(C)c1ccccc1 (centres undefined)	–	–	–	–	–	–
COc1cc(/C=C2/C(=O)NN(c3ccc(C)c(Cl)c3)C2=O)cc([N+](=O)[O-])c1O	–	–	?	–	?	40µM
O=C1OC(c2ccc(O)cc2)(c2ccc(O)cc2)c2ccccc21	?	–	–	–	–	?
OCC1(Cc2ccc(Cl)cc2)CCN(CCCc2ccccc2)CC1	–	–	–	–	–	3.2µM
CCOC(=O)/C(C#N)=C\c1ccc(N2CCN(C/C=C/c3ccccc3)CC2)cc1	–	89µM	28µM	50µM	–	–
Cc1nn(-c2ccccc2)c(Cl)c1/C=C1\SC(=S)NC1=O	?	–	–	–	?	25.1µM
COCC(=O)Nc1nc2ccccc2s1	–	–	–	–	–	–
CN1\C(=C/C=C/C=C/C=[N+](C)C)C(C)(C)c2ccccc21	–	56µM	25µM	–	–	–
CCCCN(C(=O)c1cccnc1OCC)c1c(N)n(CCC)c(=O)[nH]c1=O	·	·	·	·	·	–
CSc1ccccc1C(=O)OCC(=O)NCc1cccs1	·	·	·	·	·	–
COc1ccccc1C1CCN(Cc2ccccc2)CC1	–	–	–	–	–	–
OC(CCN1CC2CCC(CC2)C1)(Cc1ccccc1)c1ccco1 (centres undefined)	–	–	–	–	–	2.51µM
CC(=O)c1c(N2CCN(c3cccc(Cl)c3)CC2)nc(=S)n(-c2ccccc2)c1C	–	–	–	–	–	35µM
COc1ccc(C)cc1NC(=O)COC(=O)c1ccccc1C	·	·	·	·	·	–
C[C@@H](CC(=O)O)[C@@H](N)C(=O)O	·	·	·	·	·	20µM!
CC(C)(C)C(=O)[C@@H]1[C@@H]2C(=O)N(C3CCCCC3)C(=O)[C@@H]2[C@H]2c3ccccc3C=CN12	–	–	25µM	–	–	?
CCCN1C(=O)c2ccccc2NC1c1ccc(OC)cc1O (centres undefined)	–	–	–	–	–	–
O=C(/C=C/c1ccc(-c2ccccc2)o1)c1ccccc1	–	–	–	–	–	?
CCOC(=O)c1nn(-c2ccc(C)cc2)c(=O)c2c(N)scc12	–	–	?	–	–	25µM
CN(C)CC1CCC/C(=C\c2ccc(OC(=O)c3ccc(Cl)cc3)cc2)C1=O (centres undefined)	–	–	–	–	–	25µM
Cc1nn(-c2ccc(C(C)C)cc2)c(C)c1[C@@H]1C=C[C@@H](NC(=O)NC(C)C)C1	·	·	·	·	·	–
Cc1ccc2c(c1)N(C(=O)CSc1nncn1C)C(C)(C)c1ssc(=S)c1-2	–	–	–	–	–	35µM
Cc1onc(-c2c(Cl)cccc2Cl)c1COC(=O)c1ccc(Cl)cc1	3.5µM	–	–	–	–	?
O=C1C=C(c2cccc(Cl)c2O)C[C@@H](c2ccc3c(c2)OCO3)C1	–	–	–	–	–	?
COc1ccc(NC(=O)c2ccc3c(c2)N(S(=O)(=O)c2ccccc2)CC3)cc1	·	·	·	·	·	–
SMILES	EPAC2 antag	EPAC1 agonist	USP1 inh	EPAC2 agonist	EPAC1 antag	ALOX12 inh
O=C(C1=C(O)C(=O)N(c2nncs2)C1c1ccc(F)cc1)c1cccs1 (centres undefined)	·	·	·	·	·	–
Cc1ccc(CN(C)C(=O)Cn2nc(C)c3ccccc3c2=O)c(C)c1	·	·	·	·	·	–
CC(C)(C)NC(=O)C12CC3CC(CC(Cl)(C3)C1)C2	–	–	–	–	–	–
COC(=O)[C@@H]1Cc2nc[nH]c2CN1Cc1ccc([N+](=O)[O-])cc1	·	·	·	·	·	10µM
CN1CCC2(CC1)C1CN(C)CC=C1C(C#N)=C(N)C2(C#N)C#N (centres undefined)	–	?	28.2µM!	–	–	–
COCCNc1ncnc2ccc(-c3ccccc3C)cc12	·	·	·	·	·	28µM
COc1cccc(-c2cc(-c3cn[nH]c3)c3cncn3c2)c1	·	·	·	·	·	–
CC(=O)N1CCc2nc3sc(C(=O)Nc4ccc(Cl)cc4)c(N)c3c(C(F)(F)F)c2C1	·	·	·	·	·	–
C[C@H](NC(=O)c1ccccc1)C(=O)O	·	·	·	·	·	–
c1cncc(-c2cncnc2NC2CCNCC2)c1	·	·	·	·	·	7.9µM
FC(F)(F)c1nc(NCc2cccnc2)c2ccccc2n1	–	–	–	–	–	–
CC1=C(C)CC(C(=O)Nc2ccc3c(c2)CCC3)C(C(=O)O)C1 (centres undefined)	·	·	·	·	·	–
N#C/C(=C/c1cccc(C#N)c1)C(=O)c1c[nH]c2cc(F)ccc12	·	·	·	·	·	11µM
COc1ccc(S(=O)(=O)NC[C@@H]2C=C(C)[C@H](CC(=O)N3CCN(c4ccccn4)CC3)C[C@H]2C(C)C)cc1	·	·	·	·	·	–
CCNC(=O)C1CCCN(C(=O)c2cccs2)CC1 (centres undefined)	–	–	·	–	–	–
CCCCCCCCN1C(=O)[C@H](CC(=O)NCc2cccs2)C[C@@]2(C(=O)OC)CC(C)(C)CC=C12	?	–	·	–	–	–
CC(C)c1ccccc1NC(=O)Cn1nc(C(=O)O)c2ccccc2c1=O	·	·	·	·	·	–
Oc1ccc(NCc2ccccc2OCc2ccccc2)cc1	–	–	?	–	?	11.2µM!
CC(=O)N1CCC(C(=O)NCCC2=CCCCC2)CC1	·	·	·	·	·	–
Oc1c(Br)cc(/C=N/n2c(-c3ccccc3)n[nH]c2=S)cc1Br	–	–	–	–	–	22µM
N#CCCn1cc(-c2csc(NC3CCCC3)n2)c2ccccc21	·	·	·	·	·	6.3µM
N=C1/C(=C\c2coc3ccccc3c2=O)C(=O)N=C2SC(c3ccncc3)=NN12	–	100µM	28.2µM	63.1µM	–	?
N#Cc1ccc(/C=N/Nc2ccc(F)cc2)cc1	·	·	·	·	·	16µM
CC(=O)c1c(NC(=O)c2ccccc2)[nH]c(-c2ccccc2)nc1=S	–	–	–	–	–	40µM
c1ccc2c(-c3ccn[nH]3)cccc2c1	·	·	·	·	·	25µM
SMILES	EPAC2 antag	EPAC1 agonist	USP1 inh	EPAC2 agonist	EPAC1 antag	ALOX12 inh
CNC(=O)NC(=O)COc1c(Cl)cc(Cl)c2ccc(C)nc12	·	·	·	·	·	–
C/C(=N/Nc1ccccc1)c1ccc([N+](=O)[O-])cc1	·	·	·	·	·	1.6µM
O=C1CSC(c2ccccn2)N1c1ccc(Cl)c(Cl)c1 (centres undefined)	–	–	–	–	–	–
CCc1ccc(S(=O)(=O)Nc2ccc3nc(N4CCN(CCC#N)CC4)cc(C(=O)O)c3c2)cc1	·	·	·	·	·	11µM
CC/C(C)=N/Nc1cccc([N+](=O)[O-])c1	–	–	–	–	?	1.1µM
Oc1ccc(/C=N/n2c(-c3ccccc3)n[nH]c2=S)cc1Br	–	–	–	–	–	32µM
S=c1[nH]nc(Nc2cccc3ccccc23)s1	–	–	–	–	–	?
COc1ccc(C(=O)NC2(C(F)(F)F)NC(=O)N(c3ccccc3F)C2=O)cc1 (centres undefined)	·	·	·	·	·	–
Cc1ccc(/C(O)=C2\C(=O)C(=O)N(c3nc4ccccc4s3)C2c2ccc(O)cc2)cc1 (centres undefined)	·	·	·	·	·	18µM

Screens deposited in PubChem BioAssay by National Center for Advancing Translational Sciences (NCATS).
